In PubChem BioAssay (NCI):
This is part of a sample that, as a whole, favours compounds with a hit. Of some 83,000 tested, about 20% had one in any assay.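 Percent growth is the endpoint: 0 to 100 indicates growth inhibition (40 means 60% inhibition), 0 means no net growth, and negative values indicate cell death.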 Calls of active or inactive are those of the source. The calls were made as follows: active = growth percent below 10; inactive = the rest.

Legend:
Assay in all cases: NCI-60 one-dose screen, 48 h (100 = growth as untreated, 0 = no growth, -100 = all killed)
Details in all cases: 10 µM unless noted
SR leukemia = tested on: SR leukemia
RPMI-8226 leukemia = tested on: RPMI-8226 leukemia
OVCAR-8 ovarian = tested on: OVCAR-8 ovarian
OVCAR-4 ovarian = tested on: OVCAR-4 ovarian
SK-OV-3 ovarian = tested on: SK-OV-3 ovarian
IGROV1 ovarian = tested on: IGROV1 ovarian
OVCAR-3 ovarian = tested on: OVCAR-3 ovarian
HS 578T breast = tested on: HS 578T breast
NCI/ADR-RES ovarian = tested on: NCI/ADR-RES ovarian
T-47D breast = tested on: T-47D breast
BT-549 breast = tested on: BT-549 breast
MDA-MB-435 melanoma = tested on: MDA-MB-435 melanoma
SW-620 colon = tested on: SW-620 colon
MCF7 breast = tested on: MCF7 breast
HCT-116 colon = tested on: HCT-116 colon
HCC-2998 colon = tested on: HCC-2998 colon
KM12 colon = tested on: KM12 colon
OVCAR-5 ovarian = tested on: OVCAR-5 ovarian

Measured: growth

CCCCCC(=O)N(CCCC)CCCC
inactive: SR leukemia 95.5% | RPMI-8226 leukemia 93.8% | OVCAR-8 ovarian 102% | OVCAR-4 ovarian 84.6% | SK-OV-3 ovarian 93.7% | IGROV1 ovarian 113% | OVCAR-3 ovarian 120% | HS 578T breast 109% | NCI/ADR-RES ovarian 111% | T-47D breast 109% | BT-549 breast 102% | MDA-MB-435 melanoma 89.4% | SW-620 colon 117% | MCF7 breast 123% | HCT-116 colon 108% | HCC-2998 colon 111% | KM12 colon 109%

CCc1ccccc1NC(=O)c1sc2nc3c(cc2c1N)C(=O)CCC3
active: SR leukemia 9.38% | SK-OV-3 ovarian 6.9% | OVCAR-3 ovarian -12.7% | NCI/ADR-RES ovarian 5.24% | MDA-MB-435 melanoma -56.6% | MCF7 breast 8.92%
inactive: RPMI-8226 leukemia 17.8% | OVCAR-8 ovarian 24.3% | OVCAR-4 ovarian 60.9% | IGROV1 ovarian 33.3% | HS 578T breast 22.6% | T-47D breast 23.2% | BT-549 breast 48% | SW-620 colon 25.7% | HCT-116 colon 26.1% | HCC-2998 colon 24% | KM12 colon 25.4%

C#Cc1nc2ccccc2c(=O)[nH]1
inactive: SK-OV-3 ovarian 49.6%
active: SR leukemia 2.53% | OVCAR-8 ovarian -31.3% | OVCAR-5 ovarian -44.7% | OVCAR-4 ovarian -74.4% | IGROV1 ovarian -66.2% | OVCAR-3 ovarian -82.3% | HS 578T breast -4.79% | NCI/ADR-RES ovarian -2.94% | T-47D breast -30.6% | BT-549 breast -61.2% | MDA-MB-435 melanoma -58.2% | SW-620 colon -63.7% | MCF7 breast -25% | HCT-116 colon -64.2% | HCC-2998 colon -41.1% | KM12 colon -65.7%

CCN(CC)CCC(=O)c1ccc(OC)c2ccccc12
active: SR leukemia -6.8%
inactive: OVCAR-8 ovarian 89.6% | OVCAR-5 ovarian 91.1% | OVCAR-4 ovarian 98.4% | SK-OV-3 ovarian 98.3% | IGROV1 ovarian 91.6% | OVCAR-3 ovarian 109% | HS 578T breast 95.9% | NCI/ADR-RES ovarian 98.8% | T-47D breast 29.1% | BT-549 breast 79.6% | MDA-MB-435 melanoma 102% | SW-620 colon 93% | MCF7 breast 11.9% | HCT-116 colon 88.4% | HCC-2998 colon 90.8% | KM12 colon 81.8%

COc1ccc(Cl)cc1Nc1nc(C(F)(F)F)ccc1C(=O)N/N=C/c1cccnc1
inactive: SR leukemia 25.1% | RPMI-8226 leukemia 32.5% | OVCAR-8 ovarian 42% | OVCAR-4 ovarian 29.7% | SK-OV-3 ovarian 53.9% | IGROV1 ovarian 40.3% | OVCAR-3 ovarian 29.3% | HS 578T breast 59.6% | NCI/ADR-RES ovarian 41.8% | T-47D breast 46.9% | BT-549 breast 47.1% | MDA-MB-435 melanoma 58.4% | SW-620 colon 47.5% | MCF7 breast 33.3% | HCT-116 colon 43.2% | HCC-2998 colon 53.6% | KM12 colon 59.5%

C/C(=C(/c1ccc(O)cc1)c1ccc(OCCN(C)C)cc1)c1ccccc1
inactive: SR leukemia 63.7% | RPMI-8226 leukemia 85.1% | OVCAR-5 ovarian 87.6% | OVCAR-4 ovarian 83.2% | SK-OV-3 ovarian 90.2% | IGROV1 ovarian 89.1% | OVCAR-3 ovarian 90.2% | HS 578T breast 90% | NCI/ADR-RES ovarian 81.3% | T-47D breast 42.6% | BT-549 breast 92.4% | MDA-MB-435 melanoma 77.2% | SW-620 colon 101% | MCF7 breast 32.6% | HCT-116 colon 68.4% | HCC-2998 colon 97.8% | KM12 colon 81.1%

Cc1ccc(S(=O)(=O)N(CCc2ccc(Cl)cc2)S(=O)(=O)c2ccc(C)cc2)cc1
inactive: SR leukemia 82.5% | RPMI-8226 leukemia 76.9% | OVCAR-5 ovarian 106% | OVCAR-4 ovarian 86.5% | SK-OV-3 ovarian 85.2% | OVCAR-3 ovarian 95% | HS 578T breast 103% | NCI/ADR-RES ovarian 87.9% | T-47D breast 82% | BT-549 breast 98.8% | MDA-MB-435 melanoma 95.4% | SW-620 colon 101% | MCF7 breast 87.9% | HCT-116 colon 93.3% | HCC-2998 colon 88.1% | KM12 colon 91.7%

COc1ccc(-n2c(C)nc3c(c(C)nn3-c3ccccc3)c2=O)cc1
inactive: OVCAR-5 ovarian 30.6% | OVCAR-4 ovarian 36.8% | SK-OV-3 ovarian 45.1% | IGROV1 ovarian 20.3% | HS 578T breast 21.6% | T-47D breast 55.9% | SW-620 colon 23.1% | MCF7 breast 11.5% | HCC-2998 colon 16.6% | KM12 colon 11.3%
active: RPMI-8226 leukemia 5.55% | OVCAR-8 ovarian 6.61% | OVCAR-3 ovarian -32.6% | NCI/ADR-RES ovarian -12.9% | BT-549 breast 9.9% | MDA-MB-435 melanoma 4.94% | HCT-116 colon 3.27%

COc1cc(-c2c3c(nc4c2c(C)nn4-c2ccccc2)-c2ccccc2C(=O)C3=O)cc(OC)c1OC
inactive: RPMI-8226 leukemia 55.2% | OVCAR-8 ovarian 80.1% | OVCAR-5 ovarian 103% | OVCAR-4 ovarian 78.5% | SK-OV-3 ovarian 104% | IGROV1 ovarian 94.9% | HS 578T breast 111% | NCI/ADR-RES ovarian 79.7% | T-47D breast 72.4% | BT-549 breast 68.4% | SW-620 colon 86.2% | MCF7 breast 57.7% | HCT-116 colon 51.5% | HCC-2998 colon 71.1% | KM12 colon 80.8%
active: OVCAR-3 ovarian -29.4% | MDA-MB-435 melanoma -0.815%

Cc1nc2nc(N)nc(N)c2nc1C
inactive: RPMI-8226 leukemia 100% | OVCAR-8 ovarian 96.2% | OVCAR-5 ovarian 93.6% | OVCAR-4 ovarian 96.4% | SK-OV-3 ovarian 103% | IGROV1 ovarian 108% | OVCAR-3 ovarian 98% | HS 578T breast 99.6% | NCI/ADR-RES ovarian 102% | T-47D breast 91.2% | BT-549 breast 89.4% | MDA-MB-435 melanoma 99.5% | SW-620 colon 100% | MCF7 breast 97.9% | HCT-116 colon 94.3% | HCC-2998 colon 99% | KM12 colon 102%

COCCOc1ccc(-c2nc3ccc(-c4nc5ccc(N6CCN(C)CC6)cc5[nH]4)cc3[nH]2)cc1
active: OVCAR-8 ovarian -39% | SK-OV-3 ovarian 7.92% | OVCAR-3 ovarian 2.47% | HS 578T breast -3.7% | T-47D breast 2.28% | BT-549 breast -30.5% | MDA-MB-435 melanoma -43.6% | SW-620 colon 4.55% | HCT-116 colon -57.6% | HCC-2998 colon -52.7%
inactive: RPMI-8226 leukemia 28.4% | OVCAR-5 ovarian 45.3% | OVCAR-4 ovarian 14.1% | IGROV1 ovarian 28.3% | NCI/ADR-RES ovarian 100% | MCF7 breast 17.7% | KM12 colon 46.2%

CCCCCCCCCCCCCC1=NCCN1CCO
active: SW-620 colon -38.6% | HCT-116 colon -36.2%
inactive: RPMI-8226 leukemia 21% | OVCAR-8 ovarian 52.6% | OVCAR-5 ovarian 79.1% | OVCAR-4 ovarian 169% | SK-OV-3 ovarian 107% | IGROV1 ovarian 13.3% | OVCAR-3 ovarian 164% | HS 578T breast 37.9% | NCI/ADR-RES ovarian 84.5% | T-47D breast 65.7% | BT-549 breast 123% | MDA-MB-435 melanoma 85.3% | MCF7 breast 54.8% | HCC-2998 colon 71.2% | KM12 colon 56.7%

CCOC(=O)C(=Cc1ccccc1F)C(=O)OCC
inactive: RPMI-8226 leukemia 93.1% | OVCAR-8 ovarian 105% | OVCAR-5 ovarian 106% | OVCAR-4 ovarian 97% | SK-OV-3 ovarian 106% | IGROV1 ovarian 95.2% | OVCAR-3 ovarian 95.2% | HS 578T breast 104% | NCI/ADR-RES ovarian 100% | T-47D breast 67.4% | BT-549 breast 87.4% | MDA-MB-435 melanoma 84.6% | SW-620 colon 107% | MCF7 breast 58.6% | HCT-116 colon 75.1% | HCC-2998 colon 110% | KM12 colon 84.7%

OC(c1cc(-c2ccccc2)nc2ccc(Cl)cc12)C1CCCCN1 (stereo not given)
inactive: RPMI-8226 leukemia 13.1% | OVCAR-8 ovarian 33.1% | OVCAR-5 ovarian 58.8% | OVCAR-4 ovarian 79% | SK-OV-3 ovarian 89.1% | IGROV1 ovarian 53.4% | OVCAR-3 ovarian 67.5% | HS 578T breast 61.6% | NCI/ADR-RES ovarian 68.5% | T-47D breast 19.9% | BT-549 breast 91.5% | MDA-MB-435 melanoma 42.6% | SW-620 colon 21.2% | HCT-116 colon 33.4%
active: MCF7 breast -41% | HCC-2998 colon -87.7% | KM12 colon 6.52%

C/C(=C(/c1ccc(O)cc1)c1ccc(Cl)cc1)c1ccccc1
active: RPMI-8226 leukemia -45.9% | OVCAR-8 ovarian -53% | OVCAR-5 ovarian -85.3% | OVCAR-4 ovarian -97.4% | SK-OV-3 ovarian -85.6% | IGROV1 ovarian -73.1% | OVCAR-3 ovarian -92.5% | HS 578T breast -37.6% | NCI/ADR-RES ovarian -71% | T-47D breast -13.5% | BT-549 breast -78.9% | MDA-MB-435 melanoma -93.1% | SW-620 colon -71.4% | MCF7 breast -63.3% | HCT-116 colon -69.4% | HCC-2998 colon -74.9% | KM12 colon -86.2%

Cc1nn(-c2ccccc2)c2nc(C)n(-c3ccc(Br)cc3)c(=O)c12
inactive: OVCAR-8 ovarian 25.9% | OVCAR-5 ovarian 36.3% | OVCAR-4 ovarian 40.1% | SK-OV-3 ovarian 41.7% | IGROV1 ovarian 30.6% | HS 578T breast 15% | T-47D breast 23.4% | BT-549 breast 50.7% | SW-620 colon 22.6% | MCF7 breast 13.4% | HCT-116 colon 15.7% | HCC-2998 colon 32.6% | KM12 colon 43.1%
active: RPMI-8226 leukemia 9.81% | OVCAR-3 ovarian -31.7% | NCI/ADR-RES ovarian 3.19% | MDA-MB-435 melanoma -5.13%

CN(C)C(=O)c1cc2cnc(Nc3ccc(-c4csc5c(=O)cc(N6CCNCC6)oc45)cc3)nc2n1C1CCCC1
inactive: OVCAR-8 ovarian 20.7% | OVCAR-5 ovarian 22.9% | OVCAR-4 ovarian 29.7% | SK-OV-3 ovarian 32.2% | IGROV1 ovarian 15.6% | OVCAR-3 ovarian 20.6% | HS 578T breast 11.4% | NCI/ADR-RES ovarian 77.5% | T-47D breast 52.1% | BT-549 breast 46.2% | MDA-MB-435 melanoma 38.2% | KM12 colon 13.8%
active: RPMI-8226 leukemia -22.9% | SW-620 colon 0.864% | MCF7 breast 3.93% | HCT-116 colon 4.23% | HCC-2998 colon -0.6%

S=c1[nH]nc(CSc2ncnc3c2c(-c2ccccc2)cn3-c2ccc(Cl)cc2)o1
inactive: RPMI-8226 leukemia 98% | OVCAR-8 ovarian 97.5% | OVCAR-5 ovarian 104% | OVCAR-4 ovarian 95.4% | SK-OV-3 ovarian 78.2% | IGROV1 ovarian 92.3% | OVCAR-3 ovarian 101% | HS 578T breast 94.5% | NCI/ADR-RES ovarian 99.3% | T-47D breast 90.6% | BT-549 breast 107% | MDA-MB-435 melanoma 104% | SW-620 colon 95.2% | MCF7 breast 93.7% | HCT-116 colon 93.8% | HCC-2998 colon 104% | KM12 colon 98.7%
